{"source": "ChEMBL document CHEMBL1157539", "about": "“Thousands of chemical starting points for antimalarial lead identification” (Nature, 2010)", "type_in_all_cases": "functional", "key": {"Plasmodium falciparum [1]": {"tested_on": "Plasmodium falciparum", "experiment": "GSK_TCMDC: Inhibition of Plasmodium falciparum 3D7 in whole red blood cells, using parasite LDH activity as an index of growth. Test compounds present at 2uM"}, "Plasmodium falciparum [2]": {"tested_on": "Plasmodium falciparum", "experiment": "GSK_TCMDC: Inhibition of Plasmodium falciparum Dd2 in whole red blood cells, using parasite LDH activity as an index of growth. Test compounds present at 2uM"}, "HepG2": {"tested_on": "HepG2", "experiment": "GSK_TCMDC: Percent inhibition of human HepG2 cell line. Test compounds present at 10uM."}}, "data": [{"compound": "CCCCCCNC(=O)C1Cc2c([nH]c3ccc(F)cc23)C2(CCN(Cc3ccccc3)CC2)N1", "note": "(stereo not drawn)", "values": [{"measurement": "Inhibition", "setting": "Plasmodium falciparum [1]", "result": 97, "unit": "%"}, {"measurement": "Inhibition", "setting": "Plasmodium falciparum [2]", "result": 39, "unit": "%"}, {"measurement": "Inhibition", "setting": "HepG2", "result": 11, "unit": "%"}]}, {"compound": "COc1ccc2nc3cc(Cl)ccc3c(NCCO)c2c1.Cl", "values": [{"measurement": "Inhibition", "setting": "Plasmodium falciparum [1]", "result": 100, "unit": "%"}, {"measurement": "Inhibition", "setting": "Plasmodium falciparum [2]", "result": 93, "unit": "%"}, {"measurement": "Inhibition", "setting": "HepG2", "result": 12, "unit": "%"}]}, {"compound": "Cc1cc(OCC2CCN(c3ncc(C(=O)NC4CC4)cc3Cl)CC2)ccc1F", "values": [{"measurement": "Inhibition", "setting": "Plasmodium falciparum [1]", "result": 96, "unit": "%"}, {"measurement": "Inhibition", "setting": "Plasmodium falciparum [2]", "result": 96, "unit": "%"}, {"measurement": "Inhibition", "setting": "HepG2", "result": 16, "unit": "%"}]}, {"compound": "COc1cc(Nc2nccc(N3CCC(NC(=O)c4cc5ccccc5s4)C3)n2)cc(OC)c1OC", "note": "(stereo not drawn)", "values": [{"measurement": "Inhibition", "setting": "Plasmodium falciparum [1]", "result": 96, "unit": "%"}, {"measurement": "Inhibition", "setting": "Plasmodium falciparum [2]", "result": 50, "unit": "%"}, {"measurement": "Inhibition", "setting": "HepG2", "result": 2, "unit": "%"}]}, {"compound": "CN1CCN(Cc2c(O)ccc3c(=O)c(Oc4ccc(C(C)(C)C)cc4)c(C(F)(F)F)oc23)CC1", "values": [{"measurement": "Inhibition", "setting": "Plasmodium falciparum [1]", "result": 99, "unit": "%"}, {"measurement": "Inhibition", "setting": "Plasmodium falciparum [2]", "result": 88, "unit": "%"}, {"measurement": "Inhibition", "setting": "HepG2", "result": 0, "unit": "%"}]}, {"compound": "Oc1c(CN2CCCC(C(F)(F)F)C2)cc(Cl)c2ccccc12", "note": "(stereo not drawn)", "values": [{"measurement": "Inhibition", "setting": "Plasmodium falciparum [1]", "result": 94, "unit": "%"}, {"measurement": "Inhibition", "setting": "Plasmodium falciparum [2]", "result": 53, "unit": "%"}, {"measurement": "Inhibition", "setting": "HepG2", "result": 23, "unit": "%"}]}, {"compound": "Fc1ccc2[nH]c(-c3ccc(-c4ccc(CNCc5cnn(-c6ccccc6)n5)cc4)cc3)nc2c1.O=C(O)C(F)(F)F", "values": [{"measurement": "Inhibition", "setting": "Plasmodium falciparum [1]", "result": 98, "unit": "%"}, {"measurement": "Inhibition", "setting": "Plasmodium falciparum [2]", "result": 47, "unit": "%"}, {"measurement": "Inhibition", "setting": "HepG2", "result": 41, "unit": "%"}]}, {"compound": "COc1cccc(Nc2c(C(N)=O)cnc3ccc(-c4ccccc4)cc23)c1", "values": [{"measurement": "Inhibition", "setting": "Plasmodium falciparum [1]", "result": 98, "unit": "%"}, {"measurement": "Inhibition", "setting": "Plasmodium falciparum [2]", "result": 99, "unit": "%"}, {"measurement": "Inhibition", "setting": "HepG2", "result": 2, "unit": "%"}]}, {"compound": "COc1cc(OC)cc(-c2nn(-c3ccc([N+](=O)[O-])cc3Cl)c(=S)n2CC2CCCO2)c1", "note": "(stereo not drawn)", "values": [{"measurement": "Inhibition", "setting": "Plasmodium falciparum [1]", "result": 98, "unit": "%"}, {"measurement": "Inhibition", "setting": "Plasmodium falciparum [2]", "result": 98, "unit": "%"}, {"measurement": "Inhibition", "setting": "HepG2", "result": 5, "unit": "%"}]}, {"compound": "N#Cc1cccc(NC(=O)NC2CCN(CCCCCNC(=O)C3CC3c3ccc(Cl)c(Cl)c3)CC2)c1", "note": "(stereo not drawn)", "values": [{"measurement": "Inhibition", "setting": "Plasmodium falciparum [1]", "result": 100, "unit": "%"}, {"measurement": "Inhibition", "setting": "Plasmodium falciparum [2]", "result": 0, "unit": "%"}, {"measurement": "Inhibition", "setting": "HepG2", "result": 36, "unit": "%"}]}, {"compound": "NC1CCCN(Cc2ccc(-c3cccc(-c4nc5cc(F)ccc5[nH]4)c3)cc2)C1.O=C(O)C(F)(F)F", "note": "(stereo not drawn)", "values": [{"measurement": "Inhibition", "setting": "Plasmodium falciparum [1]", "result": 100, "unit": "%"}, {"measurement": "Inhibition", "setting": "Plasmodium falciparum [2]", "result": 75, "unit": "%"}, {"measurement": "Inhibition", "setting": "HepG2", "result": 54, "unit": "%"}]}]}
